Data reported in PubChem BioAssay (NCI).
The panel holds about 83,000 compounds, 20% with a hit somewhere; the sample as a whole holds those more often.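 Testing used 96-well plates and a 48-hour single-concentration exposure. Example: -40 means 40% of the starting cells died.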 Calls of active or inactive are those of the source. How the source made its calls: active means growth percent below 10; inactive means the rest.

What was measured:
Test in all cases: NCI-60 one-dose screen, 48 h (100 = growth as untreated, 0 = no growth, -100 = all killed)
Settings in all cases: 10 µM unless noted
OVCAR-8 ovarian = system: OVCAR-8 ovarian
OVCAR-5 ovarian = system: OVCAR-5 ovarian
OVCAR-4 ovarian = system: OVCAR-4 ovarian
SK-OV-3 ovarian = system: SK-OV-3 ovarian
HS 578T breast = system: HS 578T breast
NCI/ADR-RES ovarian = system: NCI/ADR-RES ovarian
T-47D breast = system: T-47D breast
IGROV1 ovarian = system: IGROV1 ovarian
OVCAR-3 ovarian = system: OVCAR-3 ovarian

Measured: growth

CSc1ncc2ncn(C3OC(CO)C(O)C3O)c2n1 (stereo not drawn)
inactive: OVCAR-8 ovarian 138% | OVCAR-5 ovarian 156% | OVCAR-4 ovarian 101% | SK-OV-3 ovarian 104% | HS 578T breast 95.2% | NCI/ADR-RES ovarian 143% | T-47D breast 101%

OC(Cc1cccnc1)c1ccccc1 (stereo not drawn)
inactive: OVCAR-8 ovarian 96.5% | OVCAR-5 ovarian 92.8% | OVCAR-4 ovarian 107% | SK-OV-3 ovarian 112% | IGROV1 ovarian 114% | HS 578T breast 112% | NCI/ADR-RES ovarian 107% | T-47D breast 112%

C[C@]12CC[C@@H]3c4ccc(O)c([N+](=O)[O-])c4CC[C@H]3[C@@H]1CC[C@@H]2NS(=O)(=O)c1ccc(C(F)(F)F)cc1
inactive: OVCAR-8 ovarian 26.9% | OVCAR-5 ovarian 80.8% | OVCAR-4 ovarian 31% | SK-OV-3 ovarian 74.2% | OVCAR-3 ovarian 23.2% | HS 578T breast 52.7% | NCI/ADR-RES ovarian 27.7% | T-47D breast 18.6%

CC(=O)n1c2ccccc2c2ccccc21
inactive: OVCAR-8 ovarian 100% | OVCAR-5 ovarian 89.3% | OVCAR-4 ovarian 105% | SK-OV-3 ovarian 122% | IGROV1 ovarian 101% | OVCAR-3 ovarian 114% | NCI/ADR-RES ovarian 100% | T-47D breast 105%

c1ccc(Nc2nnc(-c3cc(-c4cccnc4)n(-c4ccccc4)n3)s2)cc1
inactive: OVCAR-8 ovarian 59.9% | OVCAR-5 ovarian 105% | SK-OV-3 ovarian 109% | IGROV1 ovarian 108% | OVCAR-3 ovarian 106% | HS 578T breast 119% | NCI/ADR-RES ovarian 62.4% | T-47D breast 51.3%

CC(=O)NC1(C(=O)O)CCCC1
inactive: OVCAR-8 ovarian 99.8% | OVCAR-5 ovarian 158% | OVCAR-4 ovarian 112% | SK-OV-3 ovarian 118% | OVCAR-3 ovarian 112% | HS 578T breast 122% | NCI/ADR-RES ovarian 140% | T-47D breast 128%

O=C(OCCBr)c1ccc(Cl)c([N+](=O)[O-])c1
active: OVCAR-3 ovarian -21.3% | HS 578T breast -29.9% | T-47D breast -57.2%
inactive: OVCAR-8 ovarian 102% | OVCAR-5 ovarian 108% | SK-OV-3 ovarian 79.4% | IGROV1 ovarian 102% | NCI/ADR-RES ovarian 113%

C[C@]12C[C@H](O)[C@H]3[C@@H](CCC4=CC(=O)CC[C@@]43C)[C@@H]1CC[C@@H]2C(=O)CO
inactive: OVCAR-8 ovarian 104% | OVCAR-5 ovarian 43.8% | OVCAR-4 ovarian 97.7% | SK-OV-3 ovarian 81.3% | OVCAR-3 ovarian 110% | HS 578T breast 108% | T-47D breast 92%
active: NCI/ADR-RES ovarian -34.7%

O=C(/C=C/c1ccccc1Cl)c1ccc(O)cc1
inactive: OVCAR-8 ovarian 96.8% | OVCAR-5 ovarian 138% | OVCAR-4 ovarian 63.3% | SK-OV-3 ovarian 86% | HS 578T breast 80.5% | NCI/ADR-RES ovarian 97% | T-47D breast 58.8%

CC(O)c1nc2c(c(=O)n(C)c(=O)n2C)n1C (stereo not drawn)
inactive: OVCAR-8 ovarian 105% | OVCAR-5 ovarian 104% | OVCAR-4 ovarian 104% | SK-OV-3 ovarian 102% | OVCAR-3 ovarian 108% | HS 578T breast 118% | NCI/ADR-RES ovarian 113% | T-47D breast 97.6%

CCOC(=O)C1=NN(c2ccc(Cl)cc2)C2C3N(c4ccc(Cl)cc4)N=C(C(=O)OCC)N3c3ccccc3N12 (stereo not drawn)
inactive: OVCAR-8 ovarian 101% | OVCAR-5 ovarian 101% | OVCAR-4 ovarian 92.4% | SK-OV-3 ovarian 115% | IGROV1 ovarian 76.7% | HS 578T breast 120% | NCI/ADR-RES ovarian 101% | T-47D breast 102%

Cc1nn(-c2ccc(Cl)cc2)c2nc3c(nc12)c(=O)oc1ccccc13
inactive: OVCAR-5 ovarian 98% | OVCAR-4 ovarian 113% | SK-OV-3 ovarian 107% | IGROV1 ovarian 119% | OVCAR-3 ovarian 118% | HS 578T breast 107% | NCI/ADR-RES ovarian 102% | T-47D breast 111%

Cc1nn(-c2ccc(Cl)cc2)c2nc3c(nc12)C(=O)C(=O)c1ccccc1-3
inactive: OVCAR-5 ovarian 95.9% | OVCAR-4 ovarian 48.4% | SK-OV-3 ovarian 93.8% | IGROV1 ovarian 59.1% | HS 578T breast 61.3% | NCI/ADR-RES ovarian 76.5% | T-47D breast 67.6%
active: OVCAR-3 ovarian 2.92%

Cc1ccc(C(O)C2=CC(=O)c3ccccc3C2=O)cc1 (stereo not drawn)
inactive: OVCAR-8 ovarian 91.3% | OVCAR-5 ovarian 95.4% | SK-OV-3 ovarian 105% | IGROV1 ovarian 89.6% | OVCAR-3 ovarian 93.3% | HS 578T breast 104% | NCI/ADR-RES ovarian 96.4% | T-47D breast 76.5%

O=C(Cc1ccccn1)C(F)(F)C(F)(F)C(F)(F)F
inactive: OVCAR-5 ovarian 113% | OVCAR-4 ovarian 109% | SK-OV-3 ovarian 109% | IGROV1 ovarian 123% | OVCAR-3 ovarian 112% | HS 578T breast 102% | NCI/ADR-RES ovarian 104%

CCn1c2ccccc2c2ccc(C(C)=O)cc21
inactive: OVCAR-8 ovarian 104% | OVCAR-5 ovarian 89.9% | SK-OV-3 ovarian 111% | IGROV1 ovarian 111% | OVCAR-3 ovarian 112% | HS 578T breast 144% | NCI/ADR-RES ovarian 101% | T-47D breast 96.6%

CCSc1nnc2n(Cc3ccccc3)c(=O)c3c(C)c(C(N)=O)sc3n12
inactive: OVCAR-5 ovarian 94.3% | OVCAR-4 ovarian 99.5% | SK-OV-3 ovarian 88.5% | IGROV1 ovarian 101% | OVCAR-3 ovarian 119% | HS 578T breast 101% | NCI/ADR-RES ovarian 97.1% | T-47D breast 99.8%
